Experimental data taken from PubChem BioAssay AID425 (Sanford-Burnham Center for Chemical Genomics, 2006).
Where “and” joins values, the source holds several entries; their conditions need not be identical. Equal entries are not always repeated. Hit rate of the full screen: of about 110,000 compounds, about 190 (0.17%) were called active. The sample holds actives, similar compounds and a random draw of the others, so the mix is not that of the screen. No stated cut-off is given here; in the data, active means inhibition above about 50%; inactive means the rest. Results with a measured potency or affinity are listed apart. More than one record can exist for a structure, and the calls need not agree.

Molecular target: Dual specificity protein phosphatase 6 (Rattus norvegicus) (UniProt Q64346)
Sequence (Q64346 whole entry, looked up): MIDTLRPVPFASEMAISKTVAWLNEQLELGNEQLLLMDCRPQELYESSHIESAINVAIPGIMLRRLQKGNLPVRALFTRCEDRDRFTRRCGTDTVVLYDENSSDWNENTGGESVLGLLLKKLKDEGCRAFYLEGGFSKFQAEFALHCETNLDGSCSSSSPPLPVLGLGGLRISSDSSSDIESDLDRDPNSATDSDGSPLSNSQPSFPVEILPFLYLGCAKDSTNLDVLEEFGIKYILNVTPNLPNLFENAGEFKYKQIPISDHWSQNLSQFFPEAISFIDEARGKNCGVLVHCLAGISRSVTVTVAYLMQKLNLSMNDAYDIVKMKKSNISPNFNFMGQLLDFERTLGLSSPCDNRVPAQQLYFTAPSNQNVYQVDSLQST
Experiment: MKP-3 phosphatase inhibitors, primary screen, biochemical, rat enzyme, in vitro (AID 425);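 further: plate controls were vehicle for no effect and reference inhibitor for full effect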
Settings: recombinant MKP-3 phosphatase activity, fluorescence; at 20 µM; stronger effect = higher value

Compound | inhibition
O=C1CC(Nc2ccccc2)C(=O)N1Cc1ccccc1 (stereo not drawn) | 1.4% (inactive)
CCCC(C)NS(=O)(=O)c1ccc(C)cc1 (stereo not drawn) | -0.1% (inactive)
O=C1c2ccccc2C(=O)c2c1c(-c1ccccc1)nn2-c1ccccc1 | 1.2% (inactive)
CC(=O)Nc1ccc(S(=O)(=O)NCC(C)NS(=O)(=O)c2ccc(NC(C)=O)cc2)cc1 (stereo not drawn) | -11.4% (inactive)
Cc1ccc(C)n1-c1ccc(Cl)cc1C(=O)O | 104% (active)
O=C1C=C/C(=N\S(=O)(=O)c2cccc([N+](=O)[O-])c2)c2ccccc21 | 78.3% (active)
CC(C)(C)C(=O)CC(O)(c1ccccc1)C(F)(F)C(F)F (stereo not drawn) | -1.8% (inactive)
CCc1c(C)c2ccc(OCC(C)=O)c(C)c2oc1=O | 5.8% (inactive)
Cn1cnnc1Sc1nc2c(c(=O)n(C)c(=O)n2C)n1C | -3.7% (inactive)
CC(=O)c1ccc(NC(=O)c2ccc(-c3ccc(Br)cc3)o2)cc1 | 10.6% (inactive)
Cc1ccc(-c2nnn(CC(=O)N(Cc3ccccc3)C(C(=O)NC3CCCC3)c3ccncc3)n2)o1 (stereo not drawn) | -0.8% (inactive)
COc1cccc(C2=NN(C(=O)COc3ccccc3)C(O)(C(F)(F)F)C2)c1 (stereo not drawn) | 1.7% (inactive)
CC(=O)Nc1ccc2c(c1)C1C=CCC1C(C(=O)O)N2 (stereo not drawn) | 3% (inactive)
COc1ccc(Cl)cc1C(=O)Nc1nc2ccc(S(C)(=O)=O)cc2s1 | 3.8% (inactive)
CN(C)C1=C/C(=N/S(=O)(=O)c2ccccc2)c2ccccc2C1=O | 13.9% (inactive)
CCCCCC1NC(=O)NC1CCCCCC(=O)O (stereo not drawn) | -4.9% (inactive)
Cc1ccc2oc(-c3cccc(NC(=O)COc4ccccc4[N+](=O)[O-])c3C)nc2c1 | 0.7% (inactive)
Cc1cc(Nc2ccccc2)n(-c2ccccc2)n1 | -6.8% (inactive)
O=[N+]([O-])c1ccc(C(O)CN2CCN(C/C=C/c3ccccc3)CC2)cc1 (stereo not drawn) | 3.6% (inactive)
O=[N+]([O-])c1cc(N=Cc2ccc(Br)s2)ccc1Cl | 0.8% (inactive)
O=C(NCC1CCCO1)c1cnn2c1NC(c1ccco1)CC2C(F)(F)F (stereo not drawn) | -1.8% (inactive)
CCOC(=O)c1nc2ccccc2s1 | -6.5% (inactive)
O=C(/C=C/c1ccco1)/C=C/c1ccc(-c2ccc(Cl)c(Cl)c2)o1 | 75.1% (active)
COC(=O)c1cc2c([nH]c3ccccc32)c(C)n1 | -4% (inactive)
Oc1ccccc1/C=N/Nc1cc(N2CCCCC2)nc(N2CCCCC2)n1 | -0.5% (inactive)

Compound | inhibition
Cc1ccc(S(=O)(=O)Nc2cc(Sc3ncn[nH]3)c(O)c3ccccc23)cc1 | 56% (active)
O=C(O)c1ccc(NC(=O)c2cc3cc(Br)ccc3oc2=O)cc1 | 3.5% (inactive)
O=C(Nc1ccc(C(=O)N2CCOCC2)cc1)Nc1cccc2ccccc12 | 2% (inactive)
O=C(CSc1ccc(C(=O)O)cc1)Nc1ccccc1 | 0.1% (inactive)
O=C(NCCN1CCOCC1)c1cnn2c(C(F)(F)F)cc(-c3ccc(Br)cc3)nc12 | -0.4% (inactive)
COc1ccccc1N1C(=O)C(=Cc2cccn2C)C(=O)NC1=S | 93.6% (active)
O=C1NC(=Nc2ccc(Br)cc2)S/C1=C\c1ccccc1[N+](=O)[O-] | 1.9% (inactive)
CC(=O)/C(C1=C(C(C)(C)C)C(=O)C(=O)C(C(C)(C)C)=C1)=C(/C)O | 6.5% (inactive)
CC(Cc1ccccc1)N=C(N)/C(C#N)=C\c1[nH]c2ccccc2c1O (stereo not drawn) | 69.4% (active)
CCOc1ccc(-n2c(SCC(N)=O)nc3c([nH]c4ccccc43)c2=O)cc1 | -3.1% (inactive)
CC(=O)CC(=O)Nc1ccc(C)c(Cl)c1 | -2.2% (inactive)
CCC(C)NC(=O)/C(=C\c1ccc(OC(C)=O)c(OC)c1)NC(C)=O (stereo not drawn) | 97.1% (active)
C=CCN1C(=O)/C(=C\c2ccc(I)o2)C(=O)NC1=S | 4.5% (inactive)
CCCCOC(=O)c1ccc(NC(=O)c2cncc(Br)c2)cc1 | 2.8% (inactive)
Cc1c(Cl)ccc2c1NC(C(=O)O)C1CC=CC21 (stereo not drawn) | 107% (active)
Cc1cccc(C=Nc2ccc(O)cc2)c1 | 118% (active)
O=C(CN1C(=O)/C(=C/c2ccccc2)SC1=S)Nc1cccc(Br)c1 | 2.3% (inactive)
O=C(O)c1cc(S(=O)(=O)O)ccc1O | -4.1% (inactive)
O=[N+]([O-])c1ccc(S(=O)(=O)NCCOc2ccccc2Cl)cc1 | -1.1% (inactive)
C=CCn1c(SCC(=O)NCc2cccs2)nnc1C1CCCCC1 | -0.2% (inactive)
COn1c(C)c(C)c2c3nonc3ccc21 | 86.9% (active)
O=C1NC(=S)N(c2cccc(Cl)c2)C(=O)/C1=C\c1ccc(N2CCCC2)cc1 | 19.3% (inactive)
COc1ccc(OC)c(N2C(=O)NC(=O)C(=Cc3ccc(C)o3)C2=O)c1 | 3.8% (inactive)
CCC1=NN2C(=N)/C(=C/c3ccc(OCCOc4cccc(OC)c4)cc3)C(=O)N=C2S1 | -1.7% (inactive)
Oc1[nH]c2ccccc2c1N=Nc1nc(-c2ccccc2)c2cc(Br)ccc2n1 | 12% (inactive)

Compound | inhibition
O=C(O)c1ccc(-n2cccc2)cc1O | 4.3% (inactive)
O=C1/C(=C/c2ccc(O)c(O)c2)SC(=S)N1c1ccc(O)cc1 | 8.5% (inactive)
COc1cccc(N2C(=O)C(=Cc3ccc(OC)cc3OC)C(=O)NC2=S)c1 | 2.6% (inactive)
O=C1NC(=O)N(c2ccccc2)C(=O)/C1=C\c1ccc(Br)o1 | 8.3% (inactive)
Cn1c(=O)oc2cc(S(=O)(=O)Nc3ccc(Cl)cc3F)ccc21 | -2.1% (inactive)
CC(=O)Nc1ccc(S(=O)(=O)Nc2cc(C)ccc2C)cc1 | 0.4% (inactive)
O=C(CSc1ccccn1)N/N=C\c1c[nH]c2ccccc12 | -0.6% (inactive)
Cc1ccc(C)n1-c1cc(C(=O)O)cc(C(=O)O)c1 | 32.5% (inactive)
Cc1cc2nc3s/c(=C/c4ccc(-c5ccc(Cl)cc5)o4)c(=O)n3c2cc1C | 0.8% (inactive)
Cc1ccc(C)n1-c1ccc(OCC(=O)O)cc1 | 25.7% (inactive)
O=[N+]([O-])c1cccc(S(=O)(=O)Nc2ccccc2-c2ccccc2)c1 | -0.7% (inactive)
O=C(O)c1ccccc1NCN1C(=O)C2CC=C(Cl)CC2C1=O (stereo not drawn) | 5.2% (inactive)
Oc1c(Br)cc(Br)cc1/C=N/c1ncn[nH]1 | 5.8% (inactive)
CN(Cc1ccccc1)c1oc(-c2ccco2)nc1C#N | -1.5% (inactive)
CCn1cc(C(=O)NC2CCC(C)CC2)c(=O)c2cc(S(=O)(=O)N3CCCCC3)ccc21 (stereo not drawn) | 56.1% (active)
O=c1[nH]c(=S)n(-c2ccccc2F)c(O)c1C=C1C=CC=N1 | 60.5% (active)
Cc1ccc(C)n1-c1ccc(C(=O)O)c(Cl)c1 | 28.4% (inactive)
CCN1C(=O)NC(c2cccnc2)C(C(=O)OC)=C1C (stereo not drawn) | -5.5% (inactive)
CCOC(=O)c1sc2ncn(C(CC)C(=O)OC)c(=O)c2c1C (stereo not drawn) | -9.8% (inactive)
N#Cc1c(N)sc2c1CCN(Cc1ccccc1)C2 | 14.1% (inactive)
COc1ccc(C(=O)NC(=S)Nc2ccc(I)cc2)cc1 | 1.2% (inactive)
Cc1nc(C)n(CC(O)COc2ccc3c(c2)CCC3)n1 (stereo not drawn) | -16.3% (inactive)
O=C(NCCNc1ccc(Cl)cc1[N+](=O)[O-])c1ccccc1Cl | 1.9% (inactive)
COc1ccc(/C=C/C(=O)NC(=S)Nc2ccc(S(=O)(=O)N=C(N)N)cc2)cc1 | -1.1% (inactive)
Nc1ccc(S(=O)(=O)O)c2cccc(O)c12 | 29.8% (inactive) and 64.8% (active)

Compound | inhibition
COc1ccc(Cn2c(C)ccc2C)cc1 | 0.3% (inactive)
O=C(CN1CCN(Cc2ccccc2Cl)C1=O)NC1CCCCCCC1 | -3.3% (inactive)
O=C(O/N=C1/CCCc2c1sc1nc3n(c(=O)c21)CCCCC3)c1ccc([N+](=O)[O-])cc1 | -4.1% (inactive)
O=C(Nc1ccc(-c2nc3ccccc3[nH]2)cc1)c1ccc(Cl)c(Cl)c1 | 51.8% (active)
Cc1onc(-c2ccccc2Cl)c1C(=O)NCc1cccs1 | 5.5% (inactive)
Cc1cccc(N=Cc2ccc([N+](=O)[O-])s2)c1 | 49.9% (inactive)
Nc1cc(S(=O)(=O)O)cc2cccc(S(=O)(=O)O)c12 | -2% (inactive)
CC(C)[C@H](NC(=O)Nc1ccc2c(c1)OCCO2)C(=O)O | -0.5% (inactive)
CCSc1nnc(Cn2c(=O)sc3ccccc32)n1C | 0.4% (inactive)
O=C1c2ccccc2-c2onc3c(Br)cc(O)c1c23 | 87.7% (active)
Cc1c(C)c2ccc(OCC(=O)c3ccc(-c4ccccc4)cc3)cc2oc1=O | 1.8% (inactive)
CC1(C)CC(=O)C2=C(C1)OC1=C(C(=O)CC(C)(C)C1)C2c1ccc(-c2nnc(N)s2)cc1 | 5.6% (inactive)
CN(C)CCCNC(=O)c1ccc(CN(c2ccccc2)S(C)(=O)=O)cc1 | -6.3% (inactive)
O=C(c1ccc([N+](=O)[O-])cc1)N1CCN(Cc2ccccn2)CC1 | 1.2% (inactive)
Cc1ccc(C2CC(C(F)(F)F)n3nc(C(=O)N(Cc4ccccc4)Cc4ccccc4)cc3N2)cc1 (stereo not drawn) | 3.9% (inactive)
O=C(O)C1C2C=CC(O2)C1C(=O)Nc1ccccc1C(F)(F)F (stereo not drawn) | 4.5% (inactive)
COc1ccc(/C=C/C(=O)NCC(C)NC(=O)/C=C/c2ccc(OC)c(OC)c2)cc1OC (stereo not drawn) | 1.7% (inactive)
COc1cc(/C=C2\SC(=S)N(c3ccc(C)cc3C)C2=O)cc(Br)c1O | -2.7% (inactive)
O=[N+]([O-])c1ccc(C=NC23CN4CN(CN(C4)C2)C3)s1 | 94.6% (active)
O=C1NC(=S)N/C1=C/c1ccc(-c2cc([N+](=O)[O-])ccc2Cl)o1 | 36.3% (inactive)
CCOC(=O)c1nnn(-c2nonc2N)c1CNC(C)C | 6.2% (inactive)
Oc1ccc(C=Nc2ccc(O)cc2)cc1 | 51% (active)
CCN1CCOC(c2ccccc2)C(C(=O)OC)C1C(=O)OC (stereo not drawn) | 49.2% (inactive)
